HP1b binding inh: HP1-beta chromodomain-methylated histone interaction inhibition; P83916; Potency, µM (titrated, usually from 114 µM), for the others: top-dose activity change, negative = inhibition, usual class: inhibitors; actives 0.56% (n = 390,000); AlphaScreen HP1-beta / biotin-H3K9me3 peptide binding; AID 540317; also: potency is read from the fitted curve at half-maximal effect; nearly all actives have a fitted effect of over 70% in size
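AlphaScreen: HP1-beta (50 nM) preformed 30 min with biotin-H3(1-18)K9me3 peptide (50 nM) in PBS pH 7.4, 0.01% Tween-20. Compound added for 30 min at RT, then streptavidin donor/nickel chelate acceptor beads (10 ug/mL) for 30 min.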
BAZ2B inh: inhibitors of human BAZ2B bromodomain; AID 504333; actives 4.4% (n = 360,000); AlphaScreen BAZ2B-H3K14Ac peptide displacement; Potency, µM (highest dose often 114 µM), inactives show top-dose activity change, negative = inhibition, most hits filed as inhibitors; also: potency is read from the fitted curve at half-maximal effect; % is scaled to controls: 0 for no effect and ±100 for the full control effect; nearly all actives have a fitted effect of over 60% in size
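AlphaScreen luminescence quantifies BAZ2B engagement of H3K14Ac peptide; the protein and biotinylated peptide are both at 50 nM final, buffer PBS pH 7.4 with 0.01% Tween-20, all steps at room temperature.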
CtBP-E1A inh: inhibitors of CtBP/E1A interaction; AlphaScreen GST-E1A/His-CtBP binding, 1536-well; active compounds read low; activity change, % (no concentration beside the values); actives 0.49% (n = 340,000); AID 651724; in the data active = activity change below about -65%; inconclusive = mostly about -30% to -63%; also: % is scaled to controls: 0 for no effect and ±100 for the full control effect
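Homogeneous bead-based format: GST-tagged E1A captured on glutathione donor beads, His-tagged CtBP on nickel acceptor beads; compounds precede bead addition by 2 h at 37 °C.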
JMJD2A Tudor inh: JMJD2A Tudor domain (human) inhibition. O75164. AlphaScreen JMJD2A-Tudor / H3K4me3 peptide binding. Potency, µM (titrated, usually from 114 µM), for the others: at the top dose activity change, negative = inhibition, most hits filed as inhibitors. actives 4.4% (n = 390,000). AID 504339; also: potency is read from the fitted curve at half-maximal effect; % is scaled to controls: 0 for no effect and ±100 for the full control effect; nearly all actives have a fitted effect of over 50% in size
G9a block: blocks human histone lysine methyltransferase G9a; Q96KQ7; G9a H3K9 monomethylation, AlphaScreen, 2 h; Potency, µM (highest dose often 102 µM), for inactives: top-dose activity, negative = inhibition, most hits filed as inhibitors; actives 8.8% (n = 350,000); also: potency is read from the fitted curve at half-maximal effect; % is scaled to controls: 0 for no effect and ±100 for the full control effect; nearly all actives have a fitted effect of over 75% in size
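Quantitative HTS format: methyltransferase activity on a biotin-tagged H3K9 peptide is measured by AlphaScreen, using a rabbit anti-monomethyl-H3K9 antibody with streptavidin donor and anti-IgG acceptor beads. Final levels are 20 nM enzyme, 500 nM peptide, 20 uM SAM; 2 h RT.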
Six1-Eya2 inh: Six1/Eya2 interaction inhibition; Q15475+O00167; AlphaScreen GST-Six1/His-Eya2 binding, biochemical; active compounds read low; activity change, % (no concentration beside the values); actives 0.56% (n = 360,000); in the data active = activity change below about -65%; inconclusive = mostly about -30% to -63%; also: % is scaled to controls: 0 for no effect and ±100 for the full control effect
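GST-Six1 + His-Eya2 (5X stock: 250/500 nM); Tris pH 8.0, 300 mM NaCl, 0.05% BSA, 0.02% Tween 20; GSH donor/Ni acceptor beads; 1 h 37 °C dark; AlphaScreen readout.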
Active calls of the source: *; [ ] = dose if it differs, or a comment. The list is not random: actives were taken first. Their share in the collection is about 10%. Unless noted, calls follow the shape of the dose curve; as a rule, active = well fitted inhibition curve with a large enough effect; inconclusive = small, poorly fitted or top-dose-only effect; inactive = no such curve, though single readings can be large or run the other way.

`CCCCN(CC)C(=O)CSc1nc2n[nH]c(C)c2c(=N)n1-c1ccc(CC)cc1` gave HP1b binding inh -3%, BAZ2B inh -10%, JMJD2A Tudor inh -31% and G9a block 5%[59 µM].
Screening Cc1cc(C)c(C(=O)/C=C/c2ccco2)c(=O)[nH]1 returned HP1b binding inh 0%, BAZ2B inh inconclusive, CtBP-E1A inh -3, JMJD2A Tudor inh -22% and Six1-Eya2 inh -8.
For CCC(CC)C1C(C#N)=C(N)SC(N)=C1C#N the results were HP1b binding inh 55%, BAZ2B inh -2%, CtBP-E1A inh 1, JMJD2A Tudor inh inconclusive, G9a block inconclusive and Six1-Eya2 inh 1.
For COc1ccc(-n2nc3c(=O)[nH][nH]c3cc2=O)cc1 the results were HP1b binding inh 9%, BAZ2B inh 32µM*, CtBP-E1A inh inconclusive, JMJD2A Tudor inh inconclusive, G9a block inconclusive and Six1-Eya2 inh -22.
For FC(F)(F)c1ccc(-c2nc(=S)[nH][nH]2)cc1 the results were HP1b binding inh 24%, BAZ2B inh -19%, CtBP-E1A inh -2, JMJD2A Tudor inh 22µM*, G9a block 3.5µM* and Six1-Eya2 inh -4.
`O=C1c2cccc3c([N+](=O)[O-])ccc(c23)C(=O)N1Cc1cccnc1` gave HP1b binding inh inconclusive, BAZ2B inh 40µM*, CtBP-E1A inh 0, JMJD2A Tudor inh -21%[57.1 µM], G9a block inconclusive and Six1-Eya2 inh -17.
Screening CCOc1ccc(-c2nnc(-c3ccc(OC)cc3)o2)cc1 returned HP1b binding inh 30%, BAZ2B inh -1%, CtBP-E1A inh 8, JMJD2A Tudor inh -3%, G9a block -39%[59 µM] and Six1-Eya2 inh -1.
C=CCc1ccccc1OCC(O)CN1CCN(c2ccccc2OC)CC1 (configuration not stated) was read as HP1b binding inh 7%, BAZ2B inh -32%, CtBP-E1A inh -2, JMJD2A Tudor inh -23%, G9a block -1%[59 µM] and Six1-Eya2 inh -9.
CC(OC(=O)C1=Cc2ccccc2OC1)C(=O)NCC1CCCO1 (configuration not stated) was read as HP1b binding inh inconclusive, CtBP-E1A inh -8, JMJD2A Tudor inh 22µM* and Six1-Eya2 inh -15.
Screening N#CCCN/N=C(/Cc1nc2ccccc2[nH]1)c1ccc(Cl)cc1 returned BAZ2B inh -6% and G9a block inconclusive.
`O=c1[nH]c(=O)n([C@@H]2C[C@H](O)[C@H](CO)O2)cc1C(F)(F)F` gave G9a block 19%[21.5 µM].
`CCCCOc1ccc(CNC(=O)C2COc3ccc(OC)cc3C2)cc1` (configuration not stated) gave HP1b binding inh 41%[57 µM], BAZ2B inh 18%, JMJD2A Tudor inh -4% and G9a block -1%[59 µM].
Screening Cc1ccc(-c2nnc(SCC(=O)c3ccc(Cl)cc3)n2-c2ccccc2)cc1 returned HP1b binding inh 11%, BAZ2B inh -4%, JMJD2A Tudor inh inconclusive and G9a block -4%[59 µM].
`CC(=O)c1cccc(NC(=O)Cn2cnc3c2c(=O)n(C)c(=O)n3C)c1` gave HP1b binding inh 23%, BAZ2B inh 4%, JMJD2A Tudor inh -5% and G9a block -7%[59 µM].
CC1=CC(c2ccccc2)n2nc(NC(=O)CCCC(=O)O)nc2N1 (configuration not stated) was read as HP1b binding inh 7%, BAZ2B inh 50µM*, CtBP-E1A inh 0, JMJD2A Tudor inh inconclusive, G9a block 5% and Six1-Eya2 inh 5.
Screening Cc1ccc(NC(=O)CN2CCN(Cc3ccccc3)CC2)c(Br)c1 returned HP1b binding inh inconclusive, BAZ2B inh 7%[0.457 µM], CtBP-E1A inh 4, JMJD2A Tudor inh 7.1µM*, G9a block inconclusive and Six1-Eya2 inh -8.
For Cc1ccccc1CC(=O)Nc1sc(C(C)C)cc1C(=O)N1CCOCC1 the results were HP1b binding inh 17%, BAZ2B inh -12%, CtBP-E1A inh 1, JMJD2A Tudor inh -4%, G9a block 18% and Six1-Eya2 inh -7.
For CCOC(=O)c1cnc2ccc(C)cc2c1Nc1ccc(N(CC)CC)cc1 the results were HP1b binding inh 10µM*, BAZ2B inh 3.5µM*, JMJD2A Tudor inh 13µM* and G9a block 4.5µM*.
CCN(CC)S(=O)(=O)c1ccc(C(=O)NCc2n[nH]c(=S)n2-c2ccccc2OC)cc1 was read as HP1b binding inh 17%, BAZ2B inh -6%, CtBP-E1A inh -5, JMJD2A Tudor inh 22µM*, G9a block 3.5µM* and Six1-Eya2 inh -8.
`N=C1Sc2ccccc2C2=NCCCN12` gave G9a block 0.11µM*.
N#CNc1nc(O)cc(=O)[nH]1 was read as HP1b binding inh 32%, BAZ2B inh -10%, CtBP-E1A inh -4, JMJD2A Tudor inh -28%, G9a block 50µM* and Six1-Eya2 inh -11.
`Nc1c(C(=O)N2CCCCC2)sc(=S)n1-c1ccccc1` gave HP1b binding inh 14µM*, BAZ2B inh inconclusive, CtBP-E1A inh -12, JMJD2A Tudor inh 50µM*, G9a block inconclusive and Six1-Eya2 inh -7.
`COc1ccc(C(=O)c2ccc([N+](=O)[O-])cc2Cl)cc1` gave HP1b binding inh inconclusive, BAZ2B inh inconclusive, CtBP-E1A inh -28, JMJD2A Tudor inh 56µM* and Six1-Eya2 inh inconclusive.
`CCN(CC)C(=O)C1CCN(CC2CC=CCC2)CC1` (configuration not stated) gave HP1b binding inh -58%, BAZ2B inh 56µM*, CtBP-E1A inh -4, JMJD2A Tudor inh 6.3µM*, G9a block 13µM* and Six1-Eya2 inh 2.
CCN(CC)S(=O)(=O)c1ccc(C)c(NC(=O)COc2ccc(Cl)cc2Br)c1 was read as HP1b binding inh 40%, BAZ2B inh -29%, CtBP-E1A inh 2, JMJD2A Tudor inh -15%, G9a block 45µM* and Six1-Eya2 inh 0.
For CCCCCn1c(C)c2c(OCC)cccc(=O)c2c1C the results were HP1b binding inh 0%, BAZ2B inh inconclusive, JMJD2A Tudor inh -24%, G9a block -44% and Six1-Eya2 inh -12.
`COCCc1ccc(OC[C@H](O)CNC(C)C)cc1` gave G9a block -8%[12.7 µM].
